# CHX counter: affects cycloheximide protein synthesis inhibition readout, counter-screen. cell reporter, cycloheximide protein synthesis inhibition counterscreen. 300,000 tested, 12% active. AID 2314. max response, %; in the data active = max response mostly above about 13%, no sharp cut-off; inactive = mostly below about 14%; note: read at 38.3 µM for the half of the compounds with a filed dose; 0% is about no effect
# Pf growth 48h: P. falciparum growth inhibition at 48 hours (one generation); P. falciparum luciferase growth in erythrocytes, 48 h; Potency, µM (series often up to 28.7 µM), for inactives: at the highest dose activity change, negative = inhibition, usual class: inhibitors; 310,000 tested, 5.9% active; note: potency is the fitted concentration of half-maximal effect; % is set by controls: 0 for no effect and ±100 for the full control effect
#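 Erythrocytes infected with P. falciparum carrying an integrated firefly luciferase reporter (2% hematocrit, 0.1% parasitemia final) were exposed to compounds in RPMI 1640 with 0.5% Albumax at 37 C, 5% CO2. Growth inhibition was scored as reduced luminescence.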
# Shiga inhibitor: Shiga toxin inhibition. inhibition, % at 38.7 µM. Vero cells, Shiga toxin protein synthesis inhibition reporter. 290,000 tested, 9.2% active; in the data active = inhibition mostly above about 28%, no sharp cut-off; inactive = mostly below about 43%; note: 0% is about no effect
# Pf growth 96h: P. falciparum growth inhibition at 96 hours; P. falciparum luciferase reporter growth, 96 h; Potency, µM (top dose mostly 28.7 µM), inactives show top-dose activity change, negative = inhibition, hits mostly inhibitors; 320,000 tested, 6.9% active; AID 504834; note: potency is the fitted concentration of half-maximal effect; % is set by controls: 0 for no effect and ±100 for the full control effect
#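 Infected RBCs, 2% Hct / 0.05% parasitemia final; luciferase-reporter P. falciparum; cpd 96 h, 37 C, 5% CO2; luciferase detection reagent; luminescence.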
# NS1 function inh: inhibitors of influenza NS1 protein function; 270,000 tested, 0.4% active; Potency, µM (series often up to 46.1 µM), for the others: at the highest dose activity, positive = more growth; AID 2326; calls by dose curve; note: potency is the fitted concentration of half-maximal effect; actives are rising curves; nearly all actives have a fitted effect of over 50% in size
#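 Compounds were scored for reversing the slow growth caused by influenza A NS1 in S. cerevisiae, measured by optical density at 600 nm. Assay medium contained 2% galactose at pH 6.0; NS1-free yeast of the same strain were the positive control.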
# * = called active by the depositor; u = inconclusive; x = not tested or not shown; [ ] = dose if it differs, or a comment. In the library only some 21% were active in any assay of this set; here they are far more common. Unless noted, calls come from the whole dose curve; as a rule, active = well fitted inhibition curve with a large enough effect; inconclusive = small, poorly fitted or top-dose-only effect, or another doubt; inactive = no such curve, though single readings can be large or run the other way.
SMILES,CHX counter,Pf growth 48h,Shiga inhibitor,Pf growth 96h,NS1 function inh
C/C(NC(=O)c1cccs1)=C1\C(=O)C[C@@H]2[C@H]1C2(C)C,15*,u,29,u,-34%
O=[N+]([O-])c1ccccc1Oc1ccc(C(F)(F)F)cn1,-1,14%,15,0%,x
O=C(Nc1ccc(Cl)cc1C(=O)NCc1cccnc1)c1ccc(Cl)cc1Cl,-3,8.3µM*,-6,3.3µM*,-21%
S=C(N/N=C/c1cccc2ccccc12)Nc1cccc(Cl)c1,17,u,15,2.9µM*,u
Cc1ccc(NC(=O)COC(=O)c2ccc([N+](=O)[O-])s2)c(C)c1,-1,5%,-14,17%,-3%
O=C1c2ccccc2-c2onc3c(Oc4ccccc4)cc(O)c1c23,22*,96%,27,x,9%
COc1ccc(CNC(=O)CNC(=O)c2cccs2)c(OC)c1,1,47%,15,22%,10%
CS(=O)(=O)N(CC(=O)N1CCN(c2ccccc2F)CC1)c1cccc(C(F)(F)F)c1,-2,0%,9,x,7%
O=C(NCc1ccc(F)cc1)c1cc2ccccn2n1,24*,20%,-40,3.7µM*,-38%
Cc1cccc2cc3c(N)c(C(=O)N4CCOCC4)sc3nc12,50*,295%,115*,-9%,-9%
S=C(NCCc1ccccn1)Nc1ccccc1Cl,11,17%,22,-20%,3%
Cc1cccc(NC(=O)COC(=O)c2cccc3c2C(=O)c2ccccc2C3=O)c1C,-2,-25%,-12,10µM*,10%
COc1ccccc1OCC(O)Cn1nc(C)cc1C (centres undefined),54*,-3%,104*,u,-5%
COc1cc(C(=O)Nc2cccc(C)n2)ccc1OCC(=O)N1CCOCC1,x,18%,x,-17%,x
O=C(CNCc1cccs1)NC12CC3CC(CC(C3)C1)C2,14*,10%,30,5.9µM*,x
Cc1ccccc1Cn1nc(C)c(NC(=O)c2noc3c2CCc2ccccc2-3)c1C,-1,u,-12,1.2µM*,-100%
Cc1cccc(CNS(=O)(=O)c2csc(C(N)=O)c2)c1,-9,-17%,-8,-10%,8%
O=C(NCCc1nc2ccc(Cl)cc2[nH]1)C1CCC(=O)N(Cc2cccc(F)c2)C1 (centres undefined),-3,-10%,-18,64%,8%
CCc1cc2c(CN3CCN(CCO)CC3)cc(=O)oc2cc1O,2,13µM*,20,u,-1%
Cn1ccc2c([N+](=O)[O-])cccc2c1=O,-3,3%,-6,24%,x
CCOC(=O)CSC1=C(C#N)C(c2ccccc2C)C2=C(CCCC2=O)N1 (centres undefined),-1,-27%,4,x,-1%
CCOc1ccccc1C1c2[nH]c3ccccc3c2C[C@H]2C(=O)N(C3CCN(Cc4ccccc4)CC3)CC(=O)N12 (some centres undefined),7,0.93µM*,21,0.74µM*,6%
CCn1c(SCC(=O)OC)nnc1-c1c[nH]c2ccccc12,0,11%,-9,10%,-2%
Cc1nc2c(cc1NC(=O)c1ccccc1)nc(C)n2Cc1ccccc1,1,-19%,-8,12µM*,2%
Nc1nc(Nc2ccc(Cl)cc2)nc(NCc2ccco2)c1[N+](=O)[O-],48*,u,84*,u,-2%
SMILES,CHX counter,Pf growth 48h,Shiga inhibitor,Pf growth 96h,NS1 function inh
CCOc1ccccc1C(=O)N/N=C/c1coc2ccc(C)cc2c1=O,-2,-3%,-10,-7%,-1%
O=C(COC(=O)CNS(=O)(=O)c1ccc(Br)cc1Cl)NCCc1ccccc1,-3,8%,-2,23%,3%
N=c1c(C(=O)NCCN2CCOCC2)cc2c(=O)n3ccccc3nc2n1CCCN1CCOCC1,-9,u,-4,39%,16%
CCC1=NC(c2ccc(Br)cc2)N(O)C1(C)C (centres undefined),12,1%,-5,6%,1%
CCOc1cc(/C=C2/C(=N)N3C(=NC2=O)SN=C3S(=O)(=O)C(C)C)ccc1OC(=O)c1ccco1,-1,-8%,3,8.3µM*,-5%
COc1cccc(/C=C/C(=O)Nc2ccc3[nH]c(=O)[nH]c3c2)c1,-3,5%,0,8%,6%
COc1cc2c(cc1OC)C(C)N(C(=O)c1sccc1C)CC2 (centres undefined),-7,-3%,12,u,-25%
O=C(Nc1ccc(CN2CCCCC2)cc1)c1ccc2c(c1)OCO2,20*,5%,34*,x,4%
O=C(Nc1ccc(Cl)cc1)Nn1cnnc1,-2,-6%,-6,-1%,-1%
O=C(NCc1cccnc1)Nc1ccc(Br)cc1,30*,-10%,21,u,-10%
Oc1c(C(Nc2ccccn2)c2ccccn2)ccc2cccnc12 (centres undefined),-4,2.9µM*,-13,x,-94%
C[N+](C)(C)c1ncnc2c1ncn2[C@@H]1CCCCO1,x,x,x,x,3%
O=C(CCCCCNC(=O)c1ccccc1)N=Nc1c(O)[nH]c2c(Br)cc(Br)cc12,-2,12µM*,-12,0%,7%
Cc1ccc(N(C)C(=O)n2cnc3ccccc32)cc1,15,3.7µM*,3,9.3µM*,0%
CC1N/C(=C\C(=O)c2ccccc2)N(O)C1(C)C (centres undefined),37*,146%,76*,162%,4%
COc1ccc(C(=O)Nc2cc(C(C)=O)c(/C=C/N(C)C)oc2=O)cc1,12,53%,41,141%,-3%
Fc1cccc(/C=N/Nc2nncc3ccccc23)c1,57*,x,85*,261%,-8%
CCCc1nnc(NC(=O)c2nc(S(=O)(=O)Cc3ccc(C)cc3)ncc2Cl)s1,30*,11%,44*,u,10%
Cc1ccc(SCC(=O)NCCC2=CCCCC2)cc1,38*,48%,38*,u,-27%
CNC(=S)N1CCN(c2nc(-c3ccc(F)cc3)cs2)CC1,13*,6%,20,17%,19%
CC(=O)NC1CSCC1OC(C)=O (centres undefined),-6,0%,-11,9.3µM*,-1%
Oc1ccc(N=Nc2ccc3c(c2)OCCO3)c2cccnc12,44*,1µM*,135*,u,x
CC(C(=O)N1CCCC1)c1ccc([N+](=O)[O-])cc1 (centres undefined),5,6%,-3,15µM*,9%
Cc1cc(Nc2ccccc2)n(-c2ccc(C(=O)O)cc2)n1,-1,-3%,-10,26%,x
Cc1ccc2oc(=O)c3cc(C(=O)Nc4cc(-c5cccc(F)c5)no4)sc3c2c1,-2,12%,-4,u,3%
SMILES,CHX counter,Pf growth 48h,Shiga inhibitor,Pf growth 96h,NS1 function inh
CNc1nc(N)c(C(=O)C23CC4CC(CC(C4)C2)C3)s1,21,-6%,-4,-2%,-7%
Cc1noc(C)c1COC(=O)C1CCN(C(=O)c2ccc(Cl)cc2)CC1,7,u,1,u,x
O=C(NN1C(=O)/C(=C/c2cc([N+](=O)[O-])ccc2O)SC1=S)c1ccccc1O,x,31%,x,3%,x
Nc1c(C(=O)Nc2ccc3c(c2)OCCO3)nnn1Cc1ccc(Br)cc1,x,200%,x,236%,x
O=C(/C=C/c1ccco1)NCCc1ccc(F)cc1,57*,-13%,56*,-9%,2%
Cc1ccc(OCc2nc(-c3ccc(-n4cccc4)cc3)no2)cc1C,-7,x,-12,u,13%

# Screens (PubChem)
